Molecules are shown by their SMILES. Values joined by “and” are separate entries in the source; they are usually repeats but may differ in a detail not shown here. Equal values may be shown once. The whole screen tested about 4,300 compounds, of which about 60 (1%) were called active. The sample holds actives, similar compounds and a random draw of the others, so the mix is not that of the screen. Values without a mark were called inactive.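 How the source made its calls: active means inhibition of labelled peptide binding to the formyl peptide receptor of at least 65%; inactive means the rest.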

fMet-Leu-Phe receptor (Homo sapiens), sequence (P21462 whole entry, looked up): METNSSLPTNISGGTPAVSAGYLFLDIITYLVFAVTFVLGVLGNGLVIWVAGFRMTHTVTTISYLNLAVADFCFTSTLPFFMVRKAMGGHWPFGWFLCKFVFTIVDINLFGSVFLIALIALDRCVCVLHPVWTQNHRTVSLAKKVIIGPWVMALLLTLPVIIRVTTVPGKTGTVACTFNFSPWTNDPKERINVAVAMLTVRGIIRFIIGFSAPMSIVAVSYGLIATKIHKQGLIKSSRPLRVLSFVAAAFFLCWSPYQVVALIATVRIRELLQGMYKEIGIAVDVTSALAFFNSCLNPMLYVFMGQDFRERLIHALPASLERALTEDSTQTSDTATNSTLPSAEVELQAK

The test has as its target fMet-Leu-Phe receptor (Homo sapiens) (UniProt P21462). Kind of test: FPR binders displacing fluorescent formyl peptide, primary screen, U937-FPR cells, fMLFK-FITC, flow cytometry (AID 362).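 On inhibition: plate controls were buffer control wells for no effect and unlabeled fMLFF blocking peptide for full effect; higher means less cell fluorescence so more probe displaced.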 The note with it: fMLFK-FITC displacement; stronger effect = higher value, concentration not given here.
Take `COc1c(OC(C)=O)ccc(C2Nc3ccc4ccccc4c3C3=C2C(=O)CC(C)(C)C3)c1[N+](=O)[O-]` (stereo not given): the inhibition result was “inactive”. The figure for `O=C(O)C1C2C=CC(C2)C1C(=O)NCC1CCCO1` (stereo not given) is 2.4%; for `CC1=C(C(=O)OC2CCCCC2)C(c2ccc(Cl)c([N+](=O)[O-])c2)C2=C(CCCC2=O)N1` (stereo not given) it is “inactive”. Take `CCCOc1ccc(C(=O)CCNC(C(=O)O)C(C)C)cc1` (stereo not given): the inhibition entry was “inactive”. For `O=C(C1CCC(CNS(=O)(=O)c2ccc(Br)s2)CC1)N1CCC(Cc2ccccc2)CC1` (stereo not given) the value was “inactive”; for `O=C(O)c1ccc([N+](=O)[O-])c2c1NC(C(=O)O)C1CC=CC21` (stereo not given), “inactive”; for `CCOC(=O)c1c(NC(=O)C2CCCCC2C(=O)O)sc2c1CCC(C(C)(C)C)C2` (stereo not given), 71.7% (active).

Regarding `CCOC(=O)c1ccc(-c2c(C(F)(F)F)oc3cc(O)c(CC)cc3c2=O)o1`, the inhibition was 79.1% (active).

In the case of `CCOC(=O)c1cnc2ccc(OCC)cc2c1N1CCCCCC1`, the inhibition was 25.2%. For `CC(C)C(C(=O)Nc1nccs1)N1C(=O)c2ccccc2C1=O` (stereo not given) the value was 17.3%.

On to `CC1(C)CC(=O)C2=C(C1)Nc1[nH]n(-c3ccccc3)c(=O)c1C2c1ccc(F)cc1` (stereo not given), for which the inhibition was 47.8%. For `CC(C)(C)c1cc(Nc2ccccc2[N+](=O)[O-])cc(C(C)(C)C)c1O` the value was 20.9%.

On to `CCC(C)(C)C1CCc2c(sc(NC(=O)C3CCCCC3C(=O)O)c2C(=O)OC)C1` (stereo not given), for which the inhibition was 80.5% (active).

Consider `COc1cc(C2C(C(=O)OC3CCCCC3)=C(C)NC3=C2C(=O)CC(c2ccc(Cl)cc2)C3)ccc1OC(C)=O` (stereo not given), for which the inhibition is 7%. For `CCOC(=O)c1c(NC(=O)C2C3CCC(C3=C(C)C)C2C(=O)O)sc2c1CCCCCCC2` (stereo not given) the value was 95.1% (active). As to `CC1(C)C2([N+](=O)[O-])CN3CC1([N+](=O)[O-])CN(C2)C3C(O)C(O)C(O)C(O)CO` (stereo not given), the inhibition entry is “inactive”. For `CCc1cc2c(=O)c(-c3nc4ccccc4n3C)c(C(F)(F)F)oc2cc1O` the value was “inactive”. `COc1cc(C2C3=C(CC(C)(C)CC3=O)OC3=C2C(=O)CC(C)(C)C3)ccc1OC(=O)c1cccc(C)c1`: the inhibition was 12.3%. For `CC(C)C1Nc2c(C(=O)O)cccc2C(Nc2ccccc2C(=O)O)C1(C)C` (stereo not given) the value was 65.1% (active) and 89.9% (active); for `CCOC(=O)c1cnc2cc(Cl)c(OC)cc2c1NCCC1=CCCCC1`, 0.9%; for `Cc1cc(NC(=O)C2CCCCC2C(=O)O)nn1Cc1ccc(Cl)cc1` (stereo not given), 3%.

Take `CCOC(=O)C1=C(C)NC2=C(C(=O)C(C(=O)OC)C(C)C2)C1c1ccc(N(C)C)cc1` (stereo not given): the inhibition is 10%. The figure for `O=C(C1CCCN(S(=O)(=O)c2ccccc2)C1)N1CCCCC1` (stereo not given) is 7.6%; for `O=C(Nc1nccs1)c1cc(N2C(=O)C3C4CCC(C4)C3C2=O)ccc1Cl` (stereo not given) it is “inactive”. Take `CCOc1ccc(C2C(C(=O)OC3CCCCC3)=C(C)NC3=C2C(=O)CCC3)cc1OC` (stereo not given): the inhibition is 20.2%. The figure for `CCOc1cc2oc(C(F)(F)F)c(Oc3ccccc3)c(=O)c2cc1CC` is 27.9%; for `CCCOC(=O)c1c(NC(=O)C2CCCCC2C(=O)O)sc(C)c1-c1ccc(F)cc1` (stereo not given) it is 17.2%. Take `CCOc1ccccc1C1C2=C(CC(C)(C)CC2=O)Nc2nc(C(F)(F)F)nn21` (stereo not given): the inhibition was 14.1%. For `COc1cc(C(C2C(=O)CC(C)(C)CC2=O)C2C(=O)CC(C)(C)CC2=O)ccc1O` the value was 19.2%; for `CCOC(=O)c1cnc2ccc(OC)cc2c1NC1CCCCC1`, 99.3% (active); for `CCCc1cc(=O)oc2cc(OC(C)=O)cc(OC(C)=O)c12`, 77.3% (active). The figure for `O=c1oc2cc(O)ccc2c2c1CCC2` is 7%; for `Cc1sc2ncn(CC(=O)NCc3cccnc3)c(=O)c2c1S(=O)(=O)N1CCC(C)CC1` it is “inactive”; for `O=C(O)c1cccc2c1NC(C(=O)O)C1CC=CC21` (stereo not given) it is 4.5%.

With `CCCCNC(=O)c1cn(CC(C)C)c(=O)c2c1c1ccccc1n2C`, the inhibition result was “inactive”.

For the molecule `O=c1oc2cc(O)cc(O)c2c2c1CCC2`, the inhibition was 81.6% (active). The figure for `CCOC(=O)Oc1ccc2c(=O)c(-c3ccccc3OC)c(C(F)(F)F)oc2c1` is 36.6%. Consider `Cc1ccc(C(=O)C2=C(N)OC3=C(C(=O)CC(C)(C)C3)C2c2ccccc2Cl)cc1` (stereo not given), for which the inhibition entry was “inactive”. `CC(C)Cn1cc(C(=O)NCc2ccco2)c2c3ccccc3n(C)c2c1=O`: the inhibition result was “inactive”. The entry for `COc1ccc(C2NC(=O)NC(C)=C2C(=O)OC2CCCCCC2)cc1` (stereo not given) is “inactive”; for `CCOC(=O)c1c(-c2ccc(F)cc2)csc1NC(=O)C1CCCCC1C(=O)O` (stereo not given) it is 35.1%; for `CCCc1cc2c(=O)c(-c3ccc(C(=O)OCC)o3)c(C(=O)OCC)oc2cc1OC(C)=O` it is 96% (active). For `CC(C)c1ccc(C2C3=C(CC(C)(C)CC3=O)Nc3[nH]n(-c4ccccc4)c(=O)c32)cc1` (stereo not given) the value was 57%; for `N#CCCN(C(=O)c1cc(Cl)ccc1NS(=O)(=O)c1cccc2nsnc12)C1CCCCC1`, 73% (active); for `CCCOC(=O)c1c(NC(=O)C2CCCCC2C(=O)O)sc(C)c1C` (stereo not given), 35.7%. The figure for `COc1ccc(OC)c(NC(=O)C(C(C)C)N2C(=O)c3ccccc3C2=O)c1` (stereo not given) is 27.7%. On to `CCOC(=O)c1c(NC(=O)C2C3C=CC(CC3)C2C(=O)O)sc2c1CCCC2` (stereo not given), for which the inhibition is 4.5%. For `CCCc1cc(=O)oc2cc(OCC(=O)OCC)cc(OCC(=O)OCC)c12` the value was “inactive”; for `CC1(C)CC(=O)C2=C(C1)Nc1[nH]n(-c3ccccc3)c(=O)c1C2c1cccs1` (stereo not given), 50.9%. In the case of `O=C(CCCCCn1c(SCC(=O)NCc2ccccc2)nc2ccccc2c1=O)NCc1ccco1`, the inhibition was 3.6%.

For the origin of these results see PubChem BioAssay AID362 (NMMLSC, 2006).
